Assay results from PubChem BioAssay (NCATS).
Where “and” joins values, the source holds several entries; their conditions need not be identical. Identical values can stand only once. Results filed as inconclusive are left out. Calls of active or inactive are those of the source. Unless noted, the call rests on the fitted dose curve; in most records, active means well fitted curve in the direction sought with a large enough effect; inconclusive means small, poorly fitted or top-dose-only effect, or another doubt; inactive means no such curve, though single readings can be large; an effect the other way counts as inactive or inconclusive.

Tests used:
NIH3T3 = assay: qHTS assay to identify novel small-molecules to repurpose for Merkel cell carcinoma treatment (AID 1296009); details: MCC and control cell lines, CellTiter-Glo viability, 72 h; at 44.8 µM (top of the series) unless noted; further: nearly all actives have a fitted effect of over 60% in size
In short: (§1)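 CellTiter-Glo luminescence after 72 hr compound exposure at 37 degree celsius gave cell viability. Libraries NPC and MIPE were run as 8- and 11-point dose responses; RLUs normalized to DMSO (negative) and no-cell (cytotoxicity) controls.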

UISO = assay: as above; details: MCC and control cell lines, CellTiter-Glo viability, 72 h; series mostly up to 46 µM
In short: as §1

WaGa = assay: as above; details: MCC and control cell lines, CellTiter-Glo viability, 72 h; series mostly up to 46 µM
In short: as §1

C33A = assay: Primary qHTS to identify gynecologic anti-cancer compounds using libraries of approved drugs and bioactive compounds (AID 1345084); details: Gynecologic cancer cell panel viability, ATPlite luminescence, 48 h; series mostly up to 57.5 µM; further: on the % scale 0 is the no-effect control and ±100 the full control effect; nearly all actives have a fitted effect of over 55% in size
In short: (§2)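 In this quantitative HTS, cell killing is estimated from loss of ATP-dependent luciferase light. Cells see five compound concentrations over a 48 h exposure.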

CAOV3 = assay: as above; details: Gynecologic cancer cell panel viability, ATPlite luminescence, 48 h; series mostly up to 57.5 µM
In short: as §2

CASKI = assay: as above; details: Gynecologic cancer cell panel viability, ATPlite luminescence, 48 h; series mostly up to 57.5 µM
In short: as §2

Es-2 = assay: as above; details: Gynecologic cancer cell panel viability, ATPlite luminescence, 48 h; series mostly up to 57.5 µM
In short: as §2

HeLa = assay: as above; details: Gynecologic cancer cell panel viability, ATPlite luminescence, 48 h; series mostly up to 57.5 µM
In short: as §2

Hek293T = assay: as above; details: Gynecologic cancer cell panel viability, ATPlite luminescence, 48 h, control line for the selectivity index; series mostly up to 57.5 µM
In short: as §2

JEG-3 = assay: as above; details: Gynecologic cancer cell panel viability, ATPlite luminescence, 48 h; series mostly up to 57.5 µM
In short: as §2

OV90 = assay: as above; details: Gynecologic cancer cell panel viability, ATPlite luminescence, 48 h; series mostly up to 57.5 µM
In short: as §2

PA-1 = assay: as above; details: Gynecologic cancer cell panel viability, ATPlite luminescence, 48 h; series mostly up to 57.5 µM
In short: as §2

SKOV3 = assay: as above; details: Gynecologic cancer cell panel viability, ATPlite luminescence, 48 h; series mostly up to 57.5 µM
In short: as §2

Tov-21-G = assay: as above; details: Gynecologic cancer cell panel viability, ATPlite luminescence, 48 h; series mostly up to 57.5 µM
In short: as §2

Tov112D = assay: as above; details: Gynecologic cancer cell panel viability, ATPlite luminescence, 48 h; series mostly up to 57.5 µM
In short: as §2

[1] = Drug repurposing screens with cells derived from glioblastoma tumor samples (AID 1345199); details: GBM patient neurospheres viability, ATP luminescence, 48 h; further: on the % scale 0 is the no-effect control and ±100 the full control effect; nearly all actives have a fitted effect of over 40% in size
In short: (§3)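 Primary testing used CD133+ neurospheres from four GBM patients, seven concentrations, 48 h exposure and ATP-based viability; confirmation added three slower-growing patient lines.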

astro = assay: as above; details: viability, ATP luminescence, 48 h; series mostly up to 45.9 µM
In short: as §3

[2] = biological target: Nuclear receptor subfamily 1 group I member 2 (Rattus norvegicus) (UniProt Q9R1A7); assay: qHTS assay for small molecule activators of the rat pregnane X receptor (rPXR) signaling pathway (AID 651751; call rule not given here; further: 0% is about no effect); details: rPXR reporter cells, luciferase (One-Glo), 24 h
Sequence of Nuclear receptor subfamily 1 group I member 2 (Rattus norvegicus) (Q9R1A7 whole entry, looked up): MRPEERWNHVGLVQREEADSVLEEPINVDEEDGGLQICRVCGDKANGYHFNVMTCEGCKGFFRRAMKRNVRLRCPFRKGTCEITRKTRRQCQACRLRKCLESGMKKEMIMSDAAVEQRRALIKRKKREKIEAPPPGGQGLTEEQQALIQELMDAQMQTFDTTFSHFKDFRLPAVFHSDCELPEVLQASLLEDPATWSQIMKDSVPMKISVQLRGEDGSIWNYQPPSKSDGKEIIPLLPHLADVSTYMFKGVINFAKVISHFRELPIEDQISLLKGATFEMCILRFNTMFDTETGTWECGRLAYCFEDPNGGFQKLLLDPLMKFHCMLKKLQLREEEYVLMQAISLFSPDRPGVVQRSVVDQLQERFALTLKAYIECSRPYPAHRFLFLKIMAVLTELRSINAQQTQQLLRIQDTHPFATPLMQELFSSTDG

[3] = qHTS assay for small molecule activators of the human pregnane X receptor (PXR) signaling pathway (AID 720659; call rule not given here; further: 0% is about no effect)
[4] = at 45.9 µM (top of the series), tumour line B
[5] = at 45.9 µM (top of the series), tumour line D
[6] = at 46 µM (top of the series), tumour line A
[7] = at 46.1 µM (top of the series), tumour line C
[8] = at 20 µM (top of the series), tumour line C
[9] = at 21.2 µM (top of the series), tumour line B
[10] = at 21.2 µM (top of the series), tumour line D
[11] = at 21.3 µM (top of the series), tumour line A

COc1nccnc1NS(=O)(=O)c1ccc(N)cc1
inactive: outcome (NIH3T3) | outcome (UISO) | outcome (WaGa) | outcome (C33A) | outcome (CAOV3) | outcome (CASKI) | outcome (Es-2) | outcome (HeLa) | outcome (Hek293T) | outcome (JEG-3) | Potency (OV90) | outcome (PA-1) | outcome (SKOV3) | outcome (Tov-21-G) | outcome (Tov112D) | activity, negative = cell killing [1, 4] 0.463% | activity, negative = cell killing [1, 5] -17.5% | activity, negative = cell killing [1, 6] -24.3% | activity, negative = cell killing [1, 7] -3.06% | outcome (astro)

CC(=O)N(CC(O)CN(C(C)=O)c1c(I)c(C(=O)NCC(O)CO)c(I)c(C(=O)NCC(O)CO)c1I)c1c(I)c(C(=O)NCC(O)CO)c(I)c(C(=O)NCC(O)CO)c1I (configuration not stated)
inactive: outcome (NIH3T3) | outcome (UISO) | outcome (WaGa) | outcome (C33A) | outcome (CAOV3) | outcome (CASKI) | outcome (Es-2) | outcome (HeLa) | outcome (Hek293T) | outcome (JEG-3) | Potency (OV90) | outcome (PA-1) | outcome (SKOV3) | outcome (Tov-21-G) | outcome (Tov112D) | activity, negative = cell killing [1, 8] 4.37% | activity, negative = cell killing [1, 9] -1.18% | activity, negative = cell killing [1, 10] 15.1% | activity, negative = cell killing [1, 11] -9.07% | outcome (astro)

O=c1[nH]c2cc(C(F)(F)F)c(N3CCOCC3)cc2n(CP(=O)(O)O)c1=O
inactive: outcome (NIH3T3) | outcome (UISO) | outcome (WaGa) | outcome (C33A) | outcome (CAOV3) | outcome (CASKI) | outcome (Es-2) | outcome (HeLa) | outcome (Hek293T) | outcome (JEG-3) | Potency (OV90) | outcome (PA-1) | outcome (SKOV3) | outcome (Tov-21-G) | outcome (Tov112D) | activity, negative = cell killing [1, 4] -1.62% | activity, negative = cell killing [1, 5] -2.48% | activity, negative = cell killing [1, 7] -20.3% | outcome (astro)

O=C(NCCCN1CCOCC1)c1ccc(Cl)cc1
inactive: outcome (NIH3T3) | outcome (UISO) | outcome (WaGa) | outcome (C33A) | outcome (CAOV3) | outcome (CASKI) | outcome (Es-2) | outcome (HeLa) | outcome (Hek293T) | outcome (JEG-3) | Potency (OV90) | outcome (PA-1) | outcome (SKOV3) | outcome (Tov-21-G) | outcome (Tov112D) | activity, negative = cell killing [1, 4] -1.61% | activity, negative = cell killing [1, 5] -16.9% | activity, negative = cell killing [1, 6] -28.4% | activity, negative = cell killing [1, 7] -13.2% | outcome (astro)

NS(=O)(=O)c1cc(C2(O)NC(=O)c3ccccc32)ccc1Cl (configuration not stated)
inactive: outcome (NIH3T3) | outcome (UISO) | outcome (WaGa) | outcome (C33A) | outcome (CAOV3) | outcome (CASKI) | outcome (Es-2) | outcome (HeLa) | outcome (Hek293T) | outcome (JEG-3) | Potency (OV90) | outcome (PA-1) | outcome (SKOV3) | outcome (Tov-21-G) | outcome (Tov112D) | activity, negative = cell killing [1, 8] 3.89% | activity, negative = cell killing [1, 9] 6.28% | activity, negative = cell killing [1, 10] -20.6% | outcome (astro)

CC1(C)S[C@@H]2[C@H](N=CN3CCCCCC3)C(=O)N2[C@H]1C(=O)O
inactive: outcome (NIH3T3) | outcome (UISO) | outcome (WaGa) | outcome (C33A) | outcome (CAOV3) | outcome (CASKI) | outcome (Es-2) | outcome (HeLa) | outcome (Hek293T) | outcome (JEG-3) | Potency (OV90) | outcome (PA-1) | outcome (SKOV3) | outcome (Tov-21-G) | outcome (Tov112D) | activity, negative = cell killing [1, 4] 0.648% | activity, negative = cell killing [1, 5] 9.1% | activity, negative = cell killing [1, 6] -11.3% | activity, negative = cell killing [1, 7] -4.3% | outcome (astro)

CC(N)CCCC(C)(C)O (configuration not stated)
inactive: outcome (NIH3T3) | outcome (UISO) | outcome (WaGa) | outcome (C33A) | outcome (CAOV3) | outcome (CASKI) | outcome (Es-2) | outcome (HeLa) | outcome (Hek293T) | outcome (JEG-3) | Potency (OV90) | outcome (PA-1) | outcome (SKOV3) | outcome (Tov-21-G) | outcome (Tov112D) | activity, negative = cell killing [1, 4] -8.17% | activity, negative = cell killing [1, 5] -3.88% | activity, negative = cell killing [1, 6] -24.8% | activity, negative = cell killing [1, 7] -13.9%

COc1ccccc1OCC(O)CO (configuration not stated)
inactive: outcome (NIH3T3) | outcome (UISO) | outcome (WaGa) | outcome (C33A) | outcome (CAOV3) | outcome (CASKI) | outcome (Es-2) | outcome (HeLa) | outcome (Hek293T) | outcome (JEG-3) | Potency (OV90) | outcome (PA-1) | outcome (SKOV3) | outcome (Tov-21-G) | outcome (Tov112D) | activity, negative = cell killing [1, 8] 14.1% | activity, negative = cell killing [1, 9] -4.78% | activity, negative = cell killing [1, 10] -22.3% | activity, negative = cell killing [1, 11] -18.5% | outcome (astro)

NS(=O)(=O)c1ccc(NC(=O)CCC(=O)O)cc1
inactive: outcome (NIH3T3) | outcome (UISO) | outcome (WaGa) | outcome (C33A) | outcome (CAOV3) | outcome (CASKI) | outcome (Es-2) | outcome (HeLa) | outcome (Hek293T) | outcome (JEG-3) | Potency (OV90) | outcome (PA-1) | outcome (SKOV3) | outcome (Tov-21-G) | outcome (Tov112D) | activity, negative = cell killing [1, 4] -12.7% | activity, negative = cell killing [1, 5] 0.766% | activity, negative = cell killing [1, 7] -4.81%

NC(N)=NS(=O)(=O)c1ccc(N)cc1
inactive: outcome (NIH3T3) | outcome (UISO) | outcome (WaGa) | outcome (C33A) | outcome (CAOV3) | outcome (CASKI) | outcome (Es-2) | outcome (HeLa) | outcome (Hek293T) | outcome (JEG-3) | Potency (OV90) | outcome (PA-1) | outcome (SKOV3) | outcome (Tov-21-G) | outcome (Tov112D) | activity, negative = cell killing [1, 8] 3.63% | activity, negative = cell killing [1, 9] -6.02% | activity, negative = cell killing [1, 10] 9.81% | activity, negative = cell killing [1, 11] 6.37% | outcome (astro)

CC(=O)OCC(COC(C)=O)OC(C)=O
inactive: outcome (NIH3T3) | outcome (UISO) | outcome (WaGa) | outcome (C33A) | outcome (CAOV3) | outcome (CASKI) | outcome (Es-2) | outcome (HeLa) | outcome (Hek293T) | outcome (JEG-3) | Potency (OV90) | outcome (PA-1) | outcome (SKOV3) | outcome (Tov-21-G) | outcome (Tov112D) | activity, negative = cell killing [1, 4] 7.15% | activity, negative = cell killing [1, 5] 15.4% | activity, negative = cell killing [1, 6] -13.4% | activity, negative = cell killing [1, 7] 1.43% | outcome (astro) | max response [2] -2.17% and 2.63% | outcome [3]
